This note sets out measurements from article PMC7862700, “An all-to-all approach to the identification of sequence-specific readers for epigenetic DNA modifications on cytosine”.

Common to all, as to assay: DAPPL (digital affinity profiling via proximity ligation, sequencing); 10 mM Tris-HCl pH 7.5, 50 mM NaCl, 1 mM DTT, 4% glycerol, room temperature, 30 min; GST-TFs on glutathione beads, 16-mer random dsDNA library, 0.1% formaldehyde crosslink after washing; high values mean tight binding
Holding throughout (details): protein: recombinant; tags: N-terminal GST; dsDNA, one strand shown

One test addresses T1, ELK1 (Homo sapiens, UniProt P19419 1-428).
T1 sequence: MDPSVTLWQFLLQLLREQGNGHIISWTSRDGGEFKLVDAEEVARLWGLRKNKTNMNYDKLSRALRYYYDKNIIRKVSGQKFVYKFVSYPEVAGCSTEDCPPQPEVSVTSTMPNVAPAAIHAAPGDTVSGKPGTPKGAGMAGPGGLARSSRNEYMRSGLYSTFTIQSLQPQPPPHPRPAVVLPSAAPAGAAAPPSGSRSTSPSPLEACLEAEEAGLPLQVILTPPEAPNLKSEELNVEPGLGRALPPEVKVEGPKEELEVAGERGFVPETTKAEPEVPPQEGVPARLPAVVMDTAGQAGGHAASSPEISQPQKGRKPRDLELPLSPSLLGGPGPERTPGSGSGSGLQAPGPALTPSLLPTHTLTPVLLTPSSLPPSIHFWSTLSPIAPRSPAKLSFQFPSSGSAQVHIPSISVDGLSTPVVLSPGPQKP
The procedure, abridged:
(§1)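 GST fusions of human transcription factors were expressed in yeast and captured with glutathione beads. Once given DNA barcodes and pooled alongside a tag-only sample, they were incubated for 30 min at room temperature with 200 nmole of a random double-stranded 16-mer DNA library in Tris/NaCl/DTT/glycerol buffer, then washed, crosslinked (0.1% formaldehyde), proximity-ligated, PCR-amplified and sequenced on an Illumina NextSeq500. The binding signal of each hexamer is its read frequency for a factor divided by its frequency for the tag-only sample.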

Another test addresses T2, GABPA (Homo sapiens, UniProt Q06546 1-454).
T2 sequence: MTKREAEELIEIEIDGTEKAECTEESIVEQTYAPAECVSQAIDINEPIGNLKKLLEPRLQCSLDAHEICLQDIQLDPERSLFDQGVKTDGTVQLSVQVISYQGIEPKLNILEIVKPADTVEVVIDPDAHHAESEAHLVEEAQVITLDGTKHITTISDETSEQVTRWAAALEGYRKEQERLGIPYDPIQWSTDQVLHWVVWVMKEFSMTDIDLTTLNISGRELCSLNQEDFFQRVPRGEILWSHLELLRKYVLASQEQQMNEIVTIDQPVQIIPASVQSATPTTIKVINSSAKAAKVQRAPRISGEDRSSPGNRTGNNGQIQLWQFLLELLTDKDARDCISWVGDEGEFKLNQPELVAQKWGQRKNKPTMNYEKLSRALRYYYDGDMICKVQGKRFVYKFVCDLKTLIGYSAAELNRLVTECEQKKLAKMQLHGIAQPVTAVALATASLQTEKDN
The procedure, abridged: as §1

Another test deals with ELF1 (Homo sapiens, UniProt P32519 1-619). In short, it runs like this:
as §1

Another test deals with SPIB (Homo sapiens, UniProt Q01892 1-262). The procedure, abridged:
as §1

The next test concerns the target T3, FEV (Homo sapiens, UniProt Q99581 1-238).
T3 sequence: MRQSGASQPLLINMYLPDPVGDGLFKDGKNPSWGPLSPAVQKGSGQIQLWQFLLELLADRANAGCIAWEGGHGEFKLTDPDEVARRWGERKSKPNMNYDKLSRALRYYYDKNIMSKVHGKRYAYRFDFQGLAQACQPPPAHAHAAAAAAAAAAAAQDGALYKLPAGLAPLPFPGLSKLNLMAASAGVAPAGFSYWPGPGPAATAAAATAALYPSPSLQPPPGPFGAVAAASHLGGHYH
In short, it runs like this:
as §1

For the next test, the target named is ETV5 (Homo sapiens, UniProt P41161 1-510). The procedure, abridged: as §1
ETV5, sequence (P41161 whole entry): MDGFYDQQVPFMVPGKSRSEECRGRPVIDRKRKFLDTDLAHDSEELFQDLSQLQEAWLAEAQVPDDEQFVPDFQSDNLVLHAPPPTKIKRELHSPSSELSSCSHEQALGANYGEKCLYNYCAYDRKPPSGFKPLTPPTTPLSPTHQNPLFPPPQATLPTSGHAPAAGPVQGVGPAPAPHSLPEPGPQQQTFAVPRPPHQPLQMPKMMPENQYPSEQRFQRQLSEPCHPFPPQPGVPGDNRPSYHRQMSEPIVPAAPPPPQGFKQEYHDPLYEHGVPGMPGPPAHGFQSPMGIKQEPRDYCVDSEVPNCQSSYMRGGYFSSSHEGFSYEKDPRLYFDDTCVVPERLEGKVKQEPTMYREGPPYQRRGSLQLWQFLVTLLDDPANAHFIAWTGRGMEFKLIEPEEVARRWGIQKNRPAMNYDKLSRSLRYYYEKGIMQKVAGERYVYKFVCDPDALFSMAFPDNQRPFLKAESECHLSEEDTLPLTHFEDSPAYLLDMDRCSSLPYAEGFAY
Another test has as its target ELF4 (Homo sapiens, UniProt Q99607 1-663). The procedure, abridged: as §1
A further test deals with ETV1 (Homo sapiens, UniProt P50549 1-477). In short, it runs like this:
as §1

The next test concerns the target T4, ERF (Homo sapiens, UniProt P50548 1-548).
T4 sequence: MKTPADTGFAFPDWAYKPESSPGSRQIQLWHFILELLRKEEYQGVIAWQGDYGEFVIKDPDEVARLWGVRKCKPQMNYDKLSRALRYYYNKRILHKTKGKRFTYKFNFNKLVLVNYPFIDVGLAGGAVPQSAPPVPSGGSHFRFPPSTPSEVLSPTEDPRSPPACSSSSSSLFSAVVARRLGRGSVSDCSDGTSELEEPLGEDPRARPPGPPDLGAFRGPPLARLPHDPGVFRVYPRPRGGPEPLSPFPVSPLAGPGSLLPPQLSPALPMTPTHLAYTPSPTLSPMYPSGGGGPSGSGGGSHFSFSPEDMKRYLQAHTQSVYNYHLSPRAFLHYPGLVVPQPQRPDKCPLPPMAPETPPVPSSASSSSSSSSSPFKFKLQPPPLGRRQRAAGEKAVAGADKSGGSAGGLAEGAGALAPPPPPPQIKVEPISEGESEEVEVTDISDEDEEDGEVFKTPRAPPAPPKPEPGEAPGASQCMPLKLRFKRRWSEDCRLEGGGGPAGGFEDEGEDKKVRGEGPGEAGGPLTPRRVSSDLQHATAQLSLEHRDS
In short, it runs like this: as §1

Another test deals with T5, ETV7 (Homo sapiens, UniProt Q9Y603 1-341).
T5 sequence: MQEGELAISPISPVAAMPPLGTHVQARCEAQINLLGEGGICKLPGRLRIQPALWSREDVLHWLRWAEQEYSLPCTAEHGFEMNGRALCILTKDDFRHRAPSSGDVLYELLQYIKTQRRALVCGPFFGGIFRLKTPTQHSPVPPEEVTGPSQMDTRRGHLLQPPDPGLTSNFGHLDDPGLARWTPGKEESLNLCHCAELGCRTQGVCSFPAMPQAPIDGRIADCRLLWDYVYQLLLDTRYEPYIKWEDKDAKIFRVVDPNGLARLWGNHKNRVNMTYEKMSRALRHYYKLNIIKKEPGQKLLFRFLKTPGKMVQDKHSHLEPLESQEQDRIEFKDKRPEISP
In short, it runs like this: as §1

The next test concerns the target T6, ETV3 (Homo sapiens, UniProt P41162-2 1-143).
T6 sequence: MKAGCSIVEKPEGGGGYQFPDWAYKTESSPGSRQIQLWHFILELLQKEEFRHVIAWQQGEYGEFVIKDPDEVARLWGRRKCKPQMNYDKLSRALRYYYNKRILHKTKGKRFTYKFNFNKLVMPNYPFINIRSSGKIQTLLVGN
The procedure, abridged: as §1

A further test addresses ETV6 (Homo sapiens, UniProt P41212 1-452). In short, it runs like this:
as §1

ETV1, sequence (P50549 whole entry): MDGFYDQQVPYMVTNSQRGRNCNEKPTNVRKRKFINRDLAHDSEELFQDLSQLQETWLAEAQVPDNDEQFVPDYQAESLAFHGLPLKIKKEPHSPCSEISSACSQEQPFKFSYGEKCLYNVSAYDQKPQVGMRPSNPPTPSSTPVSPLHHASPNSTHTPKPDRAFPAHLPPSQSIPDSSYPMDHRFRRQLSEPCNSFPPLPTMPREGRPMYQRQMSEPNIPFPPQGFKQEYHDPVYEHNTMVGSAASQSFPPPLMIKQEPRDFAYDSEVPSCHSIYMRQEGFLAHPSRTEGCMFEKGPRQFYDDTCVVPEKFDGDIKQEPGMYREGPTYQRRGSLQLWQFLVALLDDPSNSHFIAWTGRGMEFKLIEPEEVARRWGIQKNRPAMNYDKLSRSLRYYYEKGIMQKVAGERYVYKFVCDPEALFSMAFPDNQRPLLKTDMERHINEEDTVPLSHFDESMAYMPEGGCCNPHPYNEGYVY
ELF4, sequence (Q99607 whole entry): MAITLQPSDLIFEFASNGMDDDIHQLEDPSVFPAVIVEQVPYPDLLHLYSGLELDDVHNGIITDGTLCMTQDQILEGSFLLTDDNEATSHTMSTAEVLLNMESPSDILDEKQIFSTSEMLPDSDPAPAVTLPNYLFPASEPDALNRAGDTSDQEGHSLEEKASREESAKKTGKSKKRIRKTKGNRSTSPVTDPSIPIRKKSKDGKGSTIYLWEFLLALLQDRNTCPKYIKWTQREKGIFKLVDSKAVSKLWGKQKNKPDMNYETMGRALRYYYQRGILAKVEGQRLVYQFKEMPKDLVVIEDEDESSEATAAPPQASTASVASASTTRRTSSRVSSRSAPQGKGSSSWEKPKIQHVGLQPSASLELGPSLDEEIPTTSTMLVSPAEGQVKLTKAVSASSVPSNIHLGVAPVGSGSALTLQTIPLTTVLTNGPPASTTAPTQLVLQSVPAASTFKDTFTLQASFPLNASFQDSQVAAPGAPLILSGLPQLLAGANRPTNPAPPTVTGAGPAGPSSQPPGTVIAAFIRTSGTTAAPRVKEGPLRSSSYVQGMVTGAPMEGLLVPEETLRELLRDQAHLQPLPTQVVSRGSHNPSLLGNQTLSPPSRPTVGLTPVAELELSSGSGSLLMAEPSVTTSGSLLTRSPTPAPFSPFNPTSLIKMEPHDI
ETV6, sequence (P41212 whole entry): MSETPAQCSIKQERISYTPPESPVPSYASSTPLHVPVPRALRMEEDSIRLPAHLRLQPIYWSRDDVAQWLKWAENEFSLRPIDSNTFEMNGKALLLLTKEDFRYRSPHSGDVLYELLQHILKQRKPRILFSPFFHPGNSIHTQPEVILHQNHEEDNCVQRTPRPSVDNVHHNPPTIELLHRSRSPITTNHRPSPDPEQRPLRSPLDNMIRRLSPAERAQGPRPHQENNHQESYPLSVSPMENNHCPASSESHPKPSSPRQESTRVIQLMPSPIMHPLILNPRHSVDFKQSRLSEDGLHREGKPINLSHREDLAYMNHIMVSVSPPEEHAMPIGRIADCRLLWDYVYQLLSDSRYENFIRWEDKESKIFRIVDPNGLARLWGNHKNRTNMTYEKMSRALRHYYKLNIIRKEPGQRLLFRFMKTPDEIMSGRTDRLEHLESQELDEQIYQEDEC
ELF1, sequence (P32519 whole entry): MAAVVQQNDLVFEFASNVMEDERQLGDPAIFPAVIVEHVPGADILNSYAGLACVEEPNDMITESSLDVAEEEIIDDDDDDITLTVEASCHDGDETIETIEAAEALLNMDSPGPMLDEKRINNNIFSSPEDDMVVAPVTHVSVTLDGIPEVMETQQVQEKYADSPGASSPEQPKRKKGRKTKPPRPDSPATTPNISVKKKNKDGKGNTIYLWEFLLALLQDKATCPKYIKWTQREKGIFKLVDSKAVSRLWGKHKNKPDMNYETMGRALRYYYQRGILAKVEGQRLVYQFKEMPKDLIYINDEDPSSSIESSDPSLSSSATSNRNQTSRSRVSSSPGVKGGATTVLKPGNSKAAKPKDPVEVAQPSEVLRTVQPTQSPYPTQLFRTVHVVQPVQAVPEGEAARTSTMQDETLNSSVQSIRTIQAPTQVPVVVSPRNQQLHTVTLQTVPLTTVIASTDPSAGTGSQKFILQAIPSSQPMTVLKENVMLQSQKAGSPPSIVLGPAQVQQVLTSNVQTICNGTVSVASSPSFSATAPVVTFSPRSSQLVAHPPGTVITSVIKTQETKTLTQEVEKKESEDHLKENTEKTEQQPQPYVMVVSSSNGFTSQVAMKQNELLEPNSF
SPIB, sequence (Q01892 whole entry): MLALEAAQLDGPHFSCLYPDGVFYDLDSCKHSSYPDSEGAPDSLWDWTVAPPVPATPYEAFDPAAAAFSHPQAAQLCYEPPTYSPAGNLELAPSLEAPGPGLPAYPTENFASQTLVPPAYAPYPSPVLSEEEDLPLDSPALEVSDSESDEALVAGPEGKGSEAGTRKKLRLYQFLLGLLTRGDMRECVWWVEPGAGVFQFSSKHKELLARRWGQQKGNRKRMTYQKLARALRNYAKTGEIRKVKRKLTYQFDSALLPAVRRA

For CAATGG, the binding signal with ELK1 is 1.03 fold enrichment (6-mer frequency, TF over GST control); with GABPA, 1.09 fold enrichment (6-mer frequency, TF over GST control); in the test with ELF1 it was 1.03 fold enrichment (6-mer frequency, TF over GST control); in the test with SPIB, 1.03 fold enrichment (6-mer frequency, TF over GST control); with FEV, 1.04 fold enrichment (6-mer frequency, TF over GST control); in the test with ETV5, 1.03 fold enrichment (6-mer frequency, TF over GST control). Moreover, the binding signal was 1.02 fold enrichment (6-mer frequency, TF over GST control) with ELF4; 1.1 fold enrichment (6-mer frequency, TF over GST control) with ETV1; 1.03 fold enrichment (6-mer frequency, TF over GST control) with ERF; 1.12 fold enrichment (6-mer frequency, TF over GST control) with ETV7; 1.03 fold enrichment (6-mer frequency, TF over GST control) with ETV3; 1.04 fold enrichment (6-mer frequency, TF over GST control) with ETV6.
